SMILES strings stand for the structures. Records with an inconclusive call do not appear. A call without a number means that no potency is given here. Active and inactive are the calls of the source. The call rests on the fitted dose curve; in most records, active means well fitted inhibition curve with a large enough effect; inconclusive means small, poorly fitted or top-dose-only effect; inactive means flat fitted curve, though single readings scatter.
Potency means the concentration at half of the fitted maximal effect.

The first assay deals with AS120. Put plainly: qHTS profiling for inhibitors of Plasmodium falciparum proliferation (AID 504749). Further: nearly all actives have a fitted effect of over 60% in size. The settings on record: P. falciparum in erythrocytes, SYBR Green DNA, 72 h; series mostly up to 28.7 µM. The procedure, abridged: (§1)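 Readout was DNA-dye fluorescence from lysed cultures, ex 485/em 535 nm. Parasitized red cells had grown 72 h with compound; data scaled between 0.29 uM artemisinin and DMSO wells and corrected using vehicle-only plates.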
For orientation: In qHTS, concentration-response curves come from the screen itself.
Take `CN1CCc2cccc3c2[C@H]1Cc1ccc(O)c(O)c1-3`: the Potency was 7.94 µM (active).
On the same count and under the same terms, in the case of `CCCN(CCc1cccs1)[C@H]1CCc2c(O)cccc2C1` it was 7.08 µM (active).
`CC1=C(C(=O)O)N2C(=O)[C@@H](NC(=O)[C@H](N)c3ccccc3)[C@H]2SC1`: the Potency result is “inactive”.
For `O=C(CN1CCN(Cc2ccc3c(c2)OCO3)CC1)N1c2ccccc2Sc2ccccc21`, the Potency is 10 µM (active).
As to `COc1ccc(C(=O)c2ccccc2O)c(O)c1`, the Potency was 3.98 µM (active).
Still for that read-out and setting: in the case of `COc1cc(N)c(Cl)cc1C(=O)NC1CCN(Cc2ccccc2)CC1` it was “inactive”.
On the same count and under the same terms, as for `CC(=O)O[C@]1(C(C)=O)CC[C@H]2[C@@H]3C=C(Cl)C4=CC(=O)CC[C@]4(C)[C@H]3CC[C@@]21C`, the figure is 11.2 µM (active).
On the same count and under the same terms, as for `O=C(NC1CCN(CCc2c[nH]c3ccccc23)CC1)c1ccccc1`, the entry is “inactive”; as for `C[N+]1(C)CCC(=C(c2ccccc2)c2ccccc2)CC1`, “inactive”; as for `CC[N+](C)(CC)CCOC(=O)C(O)(c1ccccc1)C1CCCCC1` (centres undefined), “inactive”.
With `Oc1c(Cl)cc(Cl)c(Cl)c1Cc1c(O)c(Cl)cc(Cl)c1Cl`, the Potency was 11.2 µM (active).
As to `CCNC(=O)/C=C/c1cccc(Br)c1`, the Potency entry was “inactive”.
Same read-out and setting: in the case of `Cn1c(=O)c2[nH]c(Br)nc2n(C)c1=O` it was “inactive”.
The same measure, in the same setting: in the case of `CN(CCCN1c2ccccc2CCc2ccccc21)CC(=O)c1ccc(Cl)cc1` it was 12.6 µM (active); in that of `Cc1ccc2c(Br)cc(Br)c(O)c2n1`, 8.91 µM (active); in that of `CC(C)[N+](C)(C)CC(O)COc1cccc2ccccc12` (centres undefined), “inactive”.
With `Oc1ccc(Cl)cc1Cc1cc(Cl)ccc1O`, the Potency is 7.08 µM (active).
On to `CN1CCC[C@@H]1CCO[C@](C)(c1ccccc1)c1ccc(Cl)cc1`, for which the Potency result was “inactive”.

For a further assay, the system named is ATS189. The description is as above. The note with it: P. falciparum in erythrocytes, SYBR Green DNA, 72 h; series mostly up to 28.7 µM. The procedure, abridged: as §1
`CCN(CC)CCOc1ccc2c(c1)C(=O)c1cc(OCCN(CC)CC)ccc1-2`: the Potency was 11.2 µM (active).
The same measure, in the same setting: in the case of `CCCN(CCc1cccs1)[C@H]1CCc2c(O)cccc2C1` it was 7.94 µM (active); in that of `CN1CCN(C2=Nc3ccccc3Sc3ccc(Cl)cc32)CC1`, “inactive”.
In the case of `CC1=C(C(=O)O)N2C(=O)[C@@H](NC(=O)[C@H](N)c3ccccc3)[C@H]2SC1`, the Potency entry is “inactive”.
On the same count and under the same terms, in the case of `O=C(CN1CCN(Cc2ccc3c(c2)OCO3)CC1)N1c2ccccc2Sc2ccccc21` it was 8.91 µM (active); in that of `COc1ccc(C(=O)c2ccccc2O)c(O)c1`, “inactive”; in that of `COc1cc(N)c(Cl)cc1C(=O)NC1CCN(Cc2ccccc2)CC1`, “inactive”.
For `Cc1cc(CC(=O)O)c(C)n1-c1ccc(Cl)cc1`, the Potency entry was “inactive”.
The same measure, in the same setting: as for `O=C(NC1CCN(CCc2c[nH]c3ccccc23)CC1)c1ccccc1`, the entry is “inactive”; as for `O=[N+]([O-])c1cccc(S(=O)(=O)NCCNS(=O)(=O)c2cccc([N+](=O)[O-])c2)c1`, “inactive”.
Still for that read-out and setting: as for `C[N+]1(C)CCC(=C(c2ccccc2)c2ccccc2)CC1`, the entry is “inactive”.
As for `CC[N+](C)(CC)CCOC(=O)C(O)(c1ccccc1)C1CCCCC1` (centres undefined), the Potency result is “inactive”.
Regarding `NC1CCN(c2nc3c(cc2F)c(=O)c(C(=O)O)cn3-c2ccc(F)cc2F)C1` (centres undefined), the Potency entry was “inactive”.
Still for that read-out and setting: in the case of `Cn1c(=O)c2[nH]c(Br)nc2n(C)c1=O` it was “inactive”; in that of `CC(C)(C)NC[C@H](O)COc1nsnc1N1CCOCC1`, 5.62 µM (active); in that of `CC(C)[N+](C)(C)CC(O)COc1cccc2ccccc12` (centres undefined), “inactive”.
For the compound `CN1CCC[C@@H]1CCO[C@](C)(c1ccccc1)c1ccc(Cl)cc1`, the Potency entry is “inactive”.

A further assay has as its system ATS95. The description is as above. The settings on record: P. falciparum in erythrocytes, SYBR Green DNA, 72 h; series mostly up to 28.7 µM. The procedure, abridged: as §1
For `CN1CCc2cccc3c2[C@H]1Cc1ccc(O)c(O)c1-3`, the Potency was 8.91 µM (active).
Same read-out and setting: in the case of `CCCN(CCc1cccs1)[C@H]1CCc2c(O)cccc2C1` it was 7.94 µM (active); in that of `CC1=C(C(=O)O)N2C(=O)[C@@H](NC(=O)[C@H](N)c3ccccc3)[C@H]2SC1`, “inactive”.
Still for that read-out and setting: as for `COc1ccc(C(=O)c2ccccc2O)c(O)c1`, the entry is “inactive”; as for `COc1cc(N)c(Cl)cc1C(=O)NC1CCN(Cc2ccccc2)CC1`, “inactive”.
Still for that read-out and setting: as for `Cc1cc(CC(=O)O)c(C)n1-c1ccc(Cl)cc1`, the entry is “inactive”.
As for `O=C(NC1CCN(CCc2c[nH]c3ccccc23)CC1)c1ccccc1`, the Potency entry was “inactive”.
On to `O=[N+]([O-])c1cccc(S(=O)(=O)NCCNS(=O)(=O)c2cccc([N+](=O)[O-])c2)c1`, for which the Potency result is “inactive”.
On the same count and under the same terms, as for `C[N+]1(C)CCC(=C(c2ccccc2)c2ccccc2)CC1`, the entry is “inactive”; as for `CC[N+](C)(CC)CCOC(=O)C(O)(c1ccccc1)C1CCCCC1` (centres undefined), “inactive”.
On the same count and under the same terms, as for `CCNC(=O)/C=C/c1cccc(Br)c1`, the entry is “inactive”; as for `Cn1c(=O)c2[nH]c(Br)nc2n(C)c1=O`, “inactive”; as for `CN(CCCN1c2ccccc2CCc2ccccc21)CC(=O)c1ccc(Cl)cc1`, 10 µM (active).
As for `CC(C)[N+](C)(C)CC(O)COc1cccc2ccccc12` (centres undefined), the Potency entry is “inactive”.

The test system of the next assay is C2A. The description is as above. The settings on record: P. falciparum in erythrocytes, SYBR Green DNA, 72 h; series mostly up to 28.7 µM. The procedure, abridged: as §1
Consider `CCN(CC)CCOc1ccc2c(c1)C(=O)c1cc(OCCN(CC)CC)ccc1-2`, for which the Potency is 10 µM (active).
For `CCCN(CCc1cccs1)[C@H]1CCc2c(O)cccc2C1`, the Potency was 11.2 µM (active).
For `CN1CCN(C2=Nc3ccccc3Sc3ccc(Cl)cc32)CC1`, the Potency entry is “inactive”.
Consider `CC1=C(C(=O)O)N2C(=O)[C@@H](NC(=O)[C@H](N)c3ccccc3)[C@H]2SC1`, for which the Potency result is “inactive”.
With `O=C(CN1CCN(Cc2ccc3c(c2)OCO3)CC1)N1c2ccccc2Sc2ccccc21`, the Potency was 11.2 µM (active).
On to `COc1ccc(C(=O)c2ccccc2O)c(O)c1`, for which the Potency entry was “inactive”.
With `COc1cc(N)c(Cl)cc1C(=O)NC1CCN(Cc2ccccc2)CC1`, the Potency result was “inactive”.
Regarding `Cc1cc(CC(=O)O)c(C)n1-c1ccc(Cl)cc1`, the Potency result was “inactive”.
`CN(C)CCOC(c1ccc(Cl)cc1)c1ccccn1` (centres undefined): the Potency result was “inactive”.
Turning to `O=C(NC1CCN(CCc2c[nH]c3ccccc23)CC1)c1ccccc1`, the Potency entry was “inactive”.
Same read-out and setting: in the case of `O=[N+]([O-])c1cccc(S(=O)(=O)NCCNS(=O)(=O)c2cccc([N+](=O)[O-])c2)c1` it was “inactive”.
As to `C[N+]1(C)CCC(=C(c2ccccc2)c2ccccc2)CC1`, the Potency entry was “inactive”.
Still for that read-out and setting: in the case of `CC[N+](C)(CC)CCOC(=O)C(O)(c1ccccc1)C1CCCCC1` (centres undefined) it was “inactive”; in that of `CCNC(=O)/C=C/c1cccc(Br)c1`, “inactive”; in that of `Cn1c(=O)c2[nH]c(Br)nc2n(C)c1=O`, “inactive”.
With `COC(=O)C(c1ccccc1Cl)N1CCc2sccc2C1` (centres undefined), the Potency result was “inactive”.
On to `OC(C#CCN1CCCC1)(c1ccccc1)c1ccccc1`, for which the Potency result is “inactive”.
Take `CN(CCCN1c2ccccc2CCc2ccccc21)CC(=O)c1ccc(Cl)cc1`: the Potency entry is “inactive”.
With `Oc1ccc(Cl)cc1Cc1cc(Cl)ccc1O`, the Potency entry was “inactive”.
On the same count and under the same terms, in the case of `CN1CCC[C@@H]1CCO[C@](C)(c1ccccc1)c1ccc(Cl)cc1` it was “inactive”.

The values above are taken from PubChem BioAssay (NCATS).
